Bioassay records deposited in PubChem BioAssay by several laboratories.
TIM10 inh = inhibits growth of TIM10 yeast strain; S. cerevisiae TIM10 strain growth, BacTiter-Glo luminescence, 24 h; AID 463195; inhibition, % at 10 µM; actives 1.4% (n = 330,000);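 active means inhibition of 40% or more at the single tested concentration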;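 further: wild-type TIM10 isogenic control strain grown at permissive 25 °C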
PfHsp90 set2 = inhibits growth of yeast expressing Plasmodium falciparum Hsp90; actives 0.32% (n = 310,000); AID 504621; S. cerevisiae expressing PfHsp90, BacTiter-Glo ATP, 48 h; yeast lacking PDR1 and PDR3 efflux regulators; inhibition, % at 9.4 µM;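 active means every replicate shows inhibition above about 80%, whatever the replicate mean, limit read from the data; inconclusive means mean inhibition reaches the set limit but some replicate falls short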;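 further: 0% = DMSO neutral controls and 100% = 20 µM radicicol positive controls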
SKKanGAS inh = blocks kanamycin growth of S. pyogenes SKKanGAS strain. inhibition, % at 7.5 µM. actives 1.3% (n = 300,000). AID 1662. BacTiter-Glo, 6 h;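 active means mean replicate score, as percent of positive control median, at least 50; inconclusive means mean below 50 but one replicate at or above 50; inactive means mean and every replicate below 50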;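 further: strain carries kanamycin resistance gene driven by streptokinase promoter and grows in 40 µg/ml kanamycin; loss of luminescence reflects streptokinase promoter inhibition or plain growth inhibition; 0% = median of DMSO wells and 100% = positive control at its reference dose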
tim10-1 inh = inhibits growth of tim10-1 mutant yeast | AID 463190 | S. cerevisiae tim10-1 ts strain growth, BacTiter-Glo, 24 h | actives 2.2% (n = 330,000) | inhibition, % at 20 µM;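 active means inhibition of at least 40%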;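 further: mutant grown at 25 °C; 0% = DMSO wells with yeast and 100% = wells holding no yeast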
tim23-1 inh = inhibits growth of tim23-1 mutant yeast; S. cerevisiae tim23-1 growth, BacTiter-Glo luminescence, 24 h; inhibition, % at 20 µM; AID 463212; actives 1.3% (n = 330,000);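 active means growth inhibition of the mutant yeast at or above 50%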;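 further: temperature-sensitive mutant grown at 25 °C; plate controls were DMSO-treated mutant yeast for no effect and medium wells lacking yeast for full effect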
tim10-1 confirm = tim10-1 yeast growth inhibition, confirmed; inhibition, % at 20 µM; actives 56% (n = 7,400); shares compounds with tim10-1 inh; S. cerevisiae tim10-1 ts strain growth, BacTiter-Glo, 24 h;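 active means inhibition of yeast growth at or above a set limit in either of two repeat tests at 20 µM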;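 further: tim10-1 mutant grown at permissive 25 °C to find synthetic lethal compounds; 0% = DMSO yeast wells and 100% = medium wells without yeast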
* = called active by the depositor; ? = inconclusive; . = not tested or not shown. Rows were chosen to be rich in hits. Some 4.4% of all compounds tested hit in one or more screens of this group.

SMILES	TIM10 inh	PfHsp90 set2	SKKanGAS inh	tim10-1 inh	tim23-1 inh	tim10-1 confirm
Cc1ccc(-c2csc(=S)n2CC(=O)OCC(=O)NCc2ccco2)cc1	5.9	.	-4.1	40.8*	22.1	19.5
Cc1cc(C(=O)Cn2cnc3ccc(Cl)cc3c2=O)c(C)n1C1CC1	.	27.5	.	.	.	.
Cc1c(C)c2ccc(OCC(=O)NCCCN3CCCC3=O)cc2oc1=O	5.3	-7.9	-3.3	3.0	-5.5	.
CCCCCCCSc1nsc(N)n1	23.8	.	-8.9	45.4*	43.3	20.6
COc1ccccc1CN1CCC(n2nccc2NC(=O)CCc2ccccc2)CC1	3.8	14.9	-0.9	20.1	9.2	.
COc1ccc(-c2csc3ncnc(N4CCN(c5cccc(C)c5C)CC4)c23)cc1	-2.5	-19.2	18.0	5.8	2.8	.
O=C(c1ccc(N2C(=O)C3C4CC(C(Br)C4Br)C3C2=O)cc1)N1CCCCC1 (stereo not drawn)	6.6	-1.0	1.8	5.6	8.8	.
Cn1cccc1C(=O)NC(=O)COC(=O)c1ccc(S(C)(=O)=O)cc1	-3.3	-30.7	.	0.9	9.8	.
Oc1ccc(-c2nnc(SCC3CCCCC3)o2)cc1	32.3	.	-1.7	43.9*	22.2	28.3
Cn1cc(C(=O)NS(=O)(=O)Nc2ccc(Br)cc2)c2ccccc21	5.8	20.0	0.3	-0.2	7.5	.
Cc1onc(-c2ccccc2)c1C(=O)Nc1nnc(-c2ccncc2)s1	23.8	.	13.8	43.9*	31.1	39.1*
FC(F)(F)c1nnc2c(Sc3ccccn3)nc3ccccc3n12	34.7	.	5.7	55.3*	47.7	35.2*
CCN(CC)S(=O)(=O)c1ccc(C(=O)Nc2nnc(COC)o2)cc1	-8.0	-13.6	4.2	11.0	-12.7	.
CC(SC(C)C(=O)NN=Cc1cccc(Cl)c1)C(=O)NN=Cc1cccc(Cl)c1 (stereo not drawn)	.	-21.2	.	.	.	.
O=C(CSc1nc2cc(Cl)ccc2s1)c1ccco1	19.3	-42.0	-4.3	43.0*	42.9	37.5*
N/C(=N\OC(=O)C(c1ccccc1)c1ccccc1)c1cccnc1	-7.9	-6.6	1.7	41.2*	18.7	8.2
CC(=O)c1sc(NC(=O)c2c(F)cccc2F)nc1-c1ccccc1	27.4	-23.6	0.2	51.5*	31.0	26.3
N/C(=N\N=C/c1ccc(Br)cc1)N/N=C\c1ccc(Br)cc1	32.0	-1.6	?	-14.8	-10.3	.
Cc1ccc(-n2nc(-c3cccs3)cc2C(=O)NCC2CCCO2)c(C)c1 (stereo not drawn)	36.9	-17.5	0.0	40.7*	7.0	28.1
COc1ccc(OC)c(C2=NS(=O)(=O)N(C)C(C(=O)Nc3ccc(F)cc3F)=C2)c1	-3.5	-38.6	5.0	42.0*	25.9	19.4
C/C(=N\NC(=O)CNc1cccc(C)c1)c1ccc(Br)s1	33.8	23.6	-5.4	40.3*	40.2	22.2
Nc1nc2c(nnn2Cc2ccc(Cl)c(Cl)c2)c(=O)[nH]1	.	-2.4	.	.	.	.
C=CCN1C(=O)C(O)(CC(=O)c2ccc(-n3cccc3)cc2)c2ccccc21 (stereo not drawn)	29.4	-7.5	3.3	43.1*	38.9	36.2*
CCOC(=O)[C@H]1[C@H]2COc3ccc(Br)cc3[C@@H]2N2C(=O)c3ccc(Cl)cc3NC(=O)[C@@]12C	2.6	24.1	.	8.7	15.0	.
C=CCn1c(SCc2cc(=O)n3ccsc3n2)nc2scc(C3CC3)c2c1=O	13.3	44.0	8.8	39.0	31.1	.
SMILES	TIM10 inh	PfHsp90 set2	SKKanGAS inh	tim10-1 inh	tim23-1 inh	tim10-1 confirm
Cc1cc(C)c(CSc2ncc(-c3ccc([N+](=O)[O-])cc3)[nH]2)c(C)c1	39.1	-20.9	73.5*	45.5*	43.2	34.2*
Cc1ccc(OCC(=O)NNC(=S)NC(=O)C2CCCCC2)c(C)c1	-22.1	60.0	90.2*	47.1*	32.4	-11.2
S=C(NCCc1cccc(Cl)c1)NC1CCCCC1	27.5	-21.1	23.8	40.2*	38.2	25.4
Cn1c(NCc2c(O)ccc3ccccc23)nc2ccccc21	27.7	.	4.8	45.4*	36.3	33.1*
CN(Cc1c(C(=O)N/N=C/c2cccc(Cl)c2)nnn1-c1nonc1N)c1ccccc1	7.0	-19.3	17.0	18.1	13.1	.
CCCCNC(=S)Nc1ccc([N+](=O)[O-])cc1	23.3	3.0	10.7	50.0*	21.8	24.4
Cc1cc(C)n(C(=O)/C(C#N)=N/Nc2cc(Cl)cc(Cl)c2)n1	32.6	-56.8	90.5*	47.1*	29.2	56.1*
